According to PubChem BioAssay (NCATS):
Inconclusive results are not listed. Activity calls are given as the source filed them. Calls follow the shape of the dose curve; as a rule, active = well fitted curve in the direction sought with a large enough effect; inconclusive = small, poorly fitted or top-dose-only effect, or another doubt; inactive = no such curve, though single readings can be large; an effect the other way counts as inactive or inconclusive.

What was measured:
[1] = biological target: Cytochrome P450 3A4 (Homo sapiens) (UniProt P08684); assay: qHTS for inhibitors of CYP3A4 against the NCATS DSHEA and TCM libraries (AID 1919971);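 also: % is scaled to controls: 0 for no effect and ±100 for the full control effect; inhibition lowers luminescence from luciferin made by CYP3A4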
Summary of the method: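 Substances were tested against enzyme with a pro-luciferin substrate; minus-enzyme wells served as background. After NADPH-initiated oxidation (30-45 min, RT), light was generated with P450-Glo reagent.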

[2] = biological target: Cytochrome P450 2D6 (Homo sapiens) (UniProt P10635); assay: qHTS for inhibitors of CYP2D6 against the NCATS DSHEA and TCM libraries (AID 1919972); also: % is scaled to controls: 0 for no effect and ±100 for the full control effect
Summary of the method: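 qHTS, concentration–response format with most substances from 19.5 nM. CYP2D6 + pro-luciferin substrate, 15 min with compound, then 1x NADPH regen, 30–45 min RT dark. Glo detection 30 min, luminescence. Quinidine control.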

[3] = KB-3-1 P-gp reporter qHTS against the NCATS DSHEA and TCM libraries (AID 1919975); also: 0% is about no effect
Summary of the method: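 Parental KB-3-1 cells, 500 cells/well, in DMEM with 10% FBS, exposed 72 h at 37 C to compounds in concentration-response. Viability read by CellTiter-Glo luminescence after 30 min at room temperature.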

[4] = biological target: Cytochrome P450 1A2 (Homo sapiens) (UniProt P05177); assay: qHTS for inhibitors of CYPIA2 against the NCATS DSHEA and TCM libraries (AID 1919976);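 also: light from luciferin formed by CYP1A2 from a pro-luciferin substrate; series mostly up to about 37 µM; % is scaled to controls: 0 for no effect and ±100 for the full control effect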
Text: Assay Development and Screening Technology Laboratory (ADST)
National Center for Advancing Translational Sciences (NCATS), Rockville, MD
National Institute of Health (NIH), Bethesda, Maryland
Dietary Supplements and Natural Products have minor oversight of their safety and efficacy. We assembled a collection of Dietary Supplements and Natural Products (DSNP) as well as Traditional Chinese Medicinal (TCM) Plant extracts, which were screened against an in vitro panel of assays, including a liver cytochrome p450 enzyme panel, CAR/PXR signaling pathways, and P-gp transporter assays, to assess their activity. This pipeline facilitated the interrogation of Natural Product-Drug Interaction (NaPDI) through prominent metabolizing pathways. In addition, we compared the activity profiles of the DSNP/TCM substances with those of an approved drug collection. Many of the approved drugs have well-annotated mechanisms of action (MOA) while the MOAs for most of the DSNP and TCM samples remain unknown. […] Overall, we highlight four significant bioactivity profiles (measured by p-values) as examples of this prediction. […] To profile potential P-gp activity, a differential cell viability was measured against two cell lines: a parental KB-3-1 human cervical adenocarcinoma cell line and the drug-resistant subline KB-8-5-11 that overexpresses P-gp. […]
9; Read; Luminescence; ViewLux plate reader. […]

[5] = qHTS Counterscreen for compound interference against the NCATS DSHEA and TCM libraries (AID 1919978); details: firefly luciferase detection reagent interference, luminescence;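 also: compounds preincubated with 1 µM D-luciferin or buffer before detection reagent; % of control where 0% means no effect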
Summary of the method: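 Firefly luciferase detection reagent was added after compounds (19.5 nM–39.8 uM final) had been incubated 15 min at room temperature with 1 uM D-luciferin or with 100 mM phosphate buffer alone. Luminescence was read after 30 min at room temperature.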

[6] = Dual reporter qHTS for agonist of Pregnane X Receptor (hPXR) against the NCATS DSHEA and TCM libraries: Fluorescence readout (AID 1920058); also: 0% is about no effect
Summary of the method: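 Fluorescence read-out for cell viability: CellTiter-Fluor, 1 h at 37 °C, Ex/Em 405/540 nm. This followed ~24 h treatment of hPXR-Luc HepG2 cells with substances in agonist mode.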

[7] = biological target: Nuclear receptor subfamily 1 group I member 2 (Homo sapiens) (UniProt O75469); assay: Dual reporter qHTS for agonist of Pregnane X Receptor (hPXR) against the NCATS DSHEA and TCM libraries: Luminescence readout (AID 1920059); also: 0% is about no effect
Summary of the method: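 hPXR-LucHepG2 cells in phenol red-free DMEM with 5% charcoal-stripped FBS, 2000 cells/well, attached 5 h, then exposed 24 h at 37C to compounds; rifampicin as positive agonist control (2.8 nM–92 uM). Luciferase luminescence read.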

[8] = biological target: Nuclear receptor subfamily 1 group I member 2 (Homo sapiens) (UniProt O75469); assay: Dual reporter qHTS for antagonist of Pregnane X Receptor (hPXR) against the NCATS DSHEA and TCM libraries: Luminescence Readout (AID 1920060);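 also: HepG2 cells carrying hPXR luciferase reporter stimulated with rifampicin at 2 µM; 0% is about no effect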
Summary of the method: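 hPXR-Luc HepG2 cells exposed 24 h at 37 C to compounds with 2 uM rifampicin in antagonist mode; luciferase luminescence measured by ONE-Glo, with CellTiter-Fluor viability read beforehand.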

Measured: max response

Chain of Nuclear receptor subfamily 1 group I member 2 (Homo sapiens) (O75469 whole entry, looked up): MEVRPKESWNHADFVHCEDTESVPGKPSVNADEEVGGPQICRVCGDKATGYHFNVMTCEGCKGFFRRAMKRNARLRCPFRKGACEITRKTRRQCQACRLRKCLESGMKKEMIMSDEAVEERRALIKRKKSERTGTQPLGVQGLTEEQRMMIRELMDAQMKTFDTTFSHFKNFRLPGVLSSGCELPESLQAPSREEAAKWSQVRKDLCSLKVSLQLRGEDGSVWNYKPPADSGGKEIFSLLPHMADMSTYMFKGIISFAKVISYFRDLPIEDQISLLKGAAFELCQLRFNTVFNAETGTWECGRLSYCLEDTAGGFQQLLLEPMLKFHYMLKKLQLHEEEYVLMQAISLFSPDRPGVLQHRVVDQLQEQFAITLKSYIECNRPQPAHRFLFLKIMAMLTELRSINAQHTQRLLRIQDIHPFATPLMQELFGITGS
Chain of Cytochrome P450 3A4 (Homo sapiens) (P08684 whole entry, looked up): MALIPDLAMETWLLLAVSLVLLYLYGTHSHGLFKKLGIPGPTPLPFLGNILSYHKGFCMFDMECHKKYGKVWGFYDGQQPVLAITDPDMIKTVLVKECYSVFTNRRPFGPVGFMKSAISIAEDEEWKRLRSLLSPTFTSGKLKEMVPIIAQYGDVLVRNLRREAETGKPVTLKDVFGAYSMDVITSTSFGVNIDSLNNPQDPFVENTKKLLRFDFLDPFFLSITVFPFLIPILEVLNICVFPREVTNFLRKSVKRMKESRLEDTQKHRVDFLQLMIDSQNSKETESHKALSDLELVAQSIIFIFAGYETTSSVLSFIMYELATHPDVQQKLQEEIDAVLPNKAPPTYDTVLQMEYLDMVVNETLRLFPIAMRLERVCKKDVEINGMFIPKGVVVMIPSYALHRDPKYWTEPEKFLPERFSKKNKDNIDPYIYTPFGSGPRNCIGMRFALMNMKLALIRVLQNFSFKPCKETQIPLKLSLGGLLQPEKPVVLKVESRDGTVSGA
Chain of Cytochrome P450 2D6 (Homo sapiens) (P10635 whole entry, looked up): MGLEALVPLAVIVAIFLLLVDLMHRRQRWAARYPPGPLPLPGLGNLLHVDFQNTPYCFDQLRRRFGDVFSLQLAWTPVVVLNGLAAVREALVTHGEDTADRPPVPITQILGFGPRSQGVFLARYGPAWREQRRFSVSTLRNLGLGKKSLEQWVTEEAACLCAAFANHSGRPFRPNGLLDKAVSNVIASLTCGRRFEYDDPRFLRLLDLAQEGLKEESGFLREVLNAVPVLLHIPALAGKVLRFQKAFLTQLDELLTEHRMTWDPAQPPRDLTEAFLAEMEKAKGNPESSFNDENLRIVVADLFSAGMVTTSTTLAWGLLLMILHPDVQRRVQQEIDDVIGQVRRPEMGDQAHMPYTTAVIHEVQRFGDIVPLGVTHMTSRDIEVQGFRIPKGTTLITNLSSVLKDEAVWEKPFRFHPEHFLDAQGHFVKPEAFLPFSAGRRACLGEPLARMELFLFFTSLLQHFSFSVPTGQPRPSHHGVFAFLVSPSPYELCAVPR
Chain of Cytochrome P450 1A2 (Homo sapiens) (P05177 whole entry, looked up): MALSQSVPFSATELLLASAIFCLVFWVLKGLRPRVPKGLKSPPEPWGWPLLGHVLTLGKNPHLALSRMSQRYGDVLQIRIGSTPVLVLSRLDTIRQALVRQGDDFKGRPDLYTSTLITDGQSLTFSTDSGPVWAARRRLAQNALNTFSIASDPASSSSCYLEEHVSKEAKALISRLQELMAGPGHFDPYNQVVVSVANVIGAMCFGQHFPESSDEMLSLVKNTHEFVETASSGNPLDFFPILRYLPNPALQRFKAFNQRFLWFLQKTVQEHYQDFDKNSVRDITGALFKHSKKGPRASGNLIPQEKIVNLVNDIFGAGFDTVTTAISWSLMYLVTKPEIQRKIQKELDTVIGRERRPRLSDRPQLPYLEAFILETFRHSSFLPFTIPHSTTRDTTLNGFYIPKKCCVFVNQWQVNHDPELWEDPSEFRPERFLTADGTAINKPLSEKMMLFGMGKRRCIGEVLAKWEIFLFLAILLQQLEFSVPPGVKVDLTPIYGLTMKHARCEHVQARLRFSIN

C[C@]12CC[C@H](O)CC1=CC[C@@H]1[C@@H]2CC[C@]2(C)C(=O)CC[C@@H]12
inactive: [1] | [2] | [3] | [4] | [5] -2.96% | [6] | [7] | [8]
